# Screens as filed in PubChem.
# TDP1 block: inhibitors of human tyrosyl-DNA phosphodiesterase TDP1 | Q9NUW8 | recombinant TDP1, AlphaScreen DNA substrate cleavage | Potency, µM (titrated, usually from 130 µM), for the others: top-dose activity change, negative = inhibition, hits mostly inhibitors | 0.28% of 350,000 active; active = well fitted curve in the direction sought with a large enough effect; inconclusive = small, poorly fitted or top-dose-only effect, or another doubt; inactive = no such curve, though single readings can be large; an effect the other way counts as inactive or inconclusive; note: % is set by controls: 0 for no effect and ±100 for the full control effect; nearly all actives have a fitted effect of over 40% in size
# Target sequence (Q9NUW8 whole entry, looked up): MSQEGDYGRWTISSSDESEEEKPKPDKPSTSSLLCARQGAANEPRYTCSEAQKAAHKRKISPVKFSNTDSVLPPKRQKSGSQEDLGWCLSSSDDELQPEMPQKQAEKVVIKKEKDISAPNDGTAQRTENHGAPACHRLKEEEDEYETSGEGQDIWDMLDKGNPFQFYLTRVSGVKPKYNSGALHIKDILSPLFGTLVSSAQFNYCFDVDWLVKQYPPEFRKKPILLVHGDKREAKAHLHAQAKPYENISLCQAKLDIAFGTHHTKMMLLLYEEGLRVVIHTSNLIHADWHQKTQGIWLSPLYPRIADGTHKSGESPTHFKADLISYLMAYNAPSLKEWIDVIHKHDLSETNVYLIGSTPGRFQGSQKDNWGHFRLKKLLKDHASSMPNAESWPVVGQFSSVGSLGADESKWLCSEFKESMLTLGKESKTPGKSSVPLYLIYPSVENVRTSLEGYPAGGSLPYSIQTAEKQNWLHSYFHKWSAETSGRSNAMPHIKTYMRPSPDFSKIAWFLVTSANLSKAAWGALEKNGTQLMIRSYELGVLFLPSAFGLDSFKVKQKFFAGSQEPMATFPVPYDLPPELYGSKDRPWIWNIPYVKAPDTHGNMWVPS
#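 Enzyme-compound mixtures sat 15 min at room temperature, followed by a 5 min reaction with 15 nM final substrate and 10 min with AlphaScreen beads. Recombinant human Tdp1 was used at 1 nM final.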
# TSG101-PTAP inh: blocks PTAP/TSG101 interaction to inhibit HIV-1 budding | Q99816 | Fluorescence polarization, FITC-PTAP peptide / Tsg101 binding | Potency, µM (doses to about 115 µM), without a hit: at the top dose activity change, negative = inhibition, most hits filed as inhibitors | 340,000 tested, under 10 active | AID 493005; active = well fitted inhibition curve with a large enough effect in the main read-out, with a control signal flat, not every such curve was filed as active; inconclusive = small, poorly fitted or top-dose-only effect, or effect the other way, or a change in a side signal; inactive = no such curve, though single readings can be large or run the other way; note: % of control where 0% means no effect
#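 Compounds were pin-transferred onto Tsg101 binding domain (10 uM final) in HEPES pH 7.5 buffer, then FITC-PTAP peptide was added at 50 nM final. After 20 min at RT, polarization reported peptide displacement across a qHTS concentration series.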
# Rango complex inh: prevents formation of the Rango-importin beta complex. Q14974. Rango CFP/YFP FRET sensor + importin beta, 45 min. Potency, µM (series often up to 92.2 µM), inactives show at the highest dose inhibition of complex formation. 0.031% of 340,000 active. AID 540263;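 note: 0% = DMSO wells and 100% = buffer wells lacking importin beta; nearly all actives have a fitted effect of over 15% in size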
#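 Inhibition scored from the CFP 486 nm/YFP 530 nm FRET ratio 45 min after adding 0.125 microM importin beta to 50 nM Rango biosensor preincubated 5 min with compound (room temperature, PBS with DTT, Tween-20, BSA). No-importin wells as positive control.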
# ALOX12 inh: inhibitors of human 12S-lipoxygenase ALOX12 | P18054 | purified 12hLO, xylenol orange hydroperoxide absorbance | AID 1671190 | 1.1% of 580,000 active | Potency, µM (doses to about 108 µM), for the others: at the top dose activity change, negative = inhibition, actives largely listed as inhibitors; active = well fitted curve in the direction sought with a large enough effect; inconclusive = small, poorly fitted or top-dose-only effect, or another doubt; inactive = no such curve, though single readings can be large; an effect the other way counts as inactive or inconclusive; note: % is set by controls: 0 for no effect and ±100 for the full control effect
#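 Hydroperoxide product was detected by ferrous iron/xylenol orange as the 573 to 405 nm absorbance ratio. Arachidonic acid at 40 uM (final) was turned over for 30 min at room temperature by 150 nM human 12hLO, pH 7.0 Hepes buffer, after 15 min compound preincubation.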
# ClpP mod: qHTS Assay for Activators of ClpP. ATP-dependent Clp protease proteolytic subunit (Bacillus subtilis (strain 168)), P80244. 1.9% of 340,000 active. Potency, µM (series often up to 57.5 µM), inactives show top-dose activity change, negative = active. purified B. subtilis ClpP, FRET peptide cleavage, 20 min; active = well fitted falling curve with a large enough effect; inconclusive = small, poorly fitted or top-dose-only effect; inactive = no such curve, though single readings can be large or run the other way; note: the source files actives as falling curves though it sought activators and does not explain the sign; nearly all actives have a fitted effect of over 65% in size
# Target sequence (P80244 whole entry, looked up): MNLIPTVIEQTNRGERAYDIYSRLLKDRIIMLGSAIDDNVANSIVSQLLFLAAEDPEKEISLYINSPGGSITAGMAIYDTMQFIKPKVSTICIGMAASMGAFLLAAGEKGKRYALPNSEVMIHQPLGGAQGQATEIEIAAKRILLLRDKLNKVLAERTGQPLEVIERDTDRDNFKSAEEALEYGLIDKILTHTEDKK
#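 Buffer: 100 mM Tris/HCl pH8, 100 mM KCl, 0.05% low protease BSA, 2.5% glycerol, 0.01% Tween-20. ClpP 10 microg/mL final; 20 min RT; delta FRET normalized to ADEP and DMSO controls.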
# Rango dissoc inh: prevents RanGTP from dissociating the Rango-importin beta complex; O95149+P62826; AID 540253; 0.071% of 340,000 active; Potency, µM (series often up to 46.1 µM), for the others: top-dose activity change, negative = inhibition; Biochemical FRET Rango-importin beta, RanGTP-induced dissociation; note: % of control where 0% means no effect; nearly all actives have a fitted effect of over 45% in size
#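 Rango (0.1 uM)–importin beta (0.25 uM) complex; RanGTP-RCC1 trigger; 45 min RT; CFP/YFP FRET read.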
# An asterisk follows results filed as active; ? = inconclusive; nt = no result shown; ! = not confirmed by another sample; [ ] = another dose, or the depositor's remark. This is a sample that favours compounds with a hit; in the whole collection about 2.4% have one here. Unless noted, calls come from the whole dose curve. Potency is the fitted concentration of half-maximal effect.
SMILES,TDP1 block,TSG101-PTAP inh,Rango complex inh,ALOX12 inh,ClpP mod,Rango dissoc inh
Cn1nnc(NC(=O)c2ccc3ccccc3c2)n1,2.7%,-0.5%,-1.1%,0.9%,?,-1.0%
COc1ccc(NC(=O)CN(C)C(=O)c2cc(-c3ccco3)nc3ccccc23)cc1,3.98µM*,-4.7%,-5.6%,?,-13.7%,5.3%
C#CCN(C[C@H]1[C@H](OC(=O)NC2CC2)[C@H](OC(=O)NC2CC2)C[C@H]2C(=O)N(c3ccccc3)C(=O)[C@@H]12)S(=O)(=O)c1ccc(C)cc1,nt,nt,nt,-45.8%,0.8%,nt
Cc1cccn2c(=O)c3cc(C(=O)NC4CCCCC4)c(=N)n(CCN4CCOCC4)c3nc12,4.2%,-4.5%,?,-0.3%,3.8%,?
COc1ccc(-c2cc(C(=O)N3CCN(c4ccccc4F)CC3)c3ccccc3n2)c(OC)c1,1.5%,nt,2.5%,?,28.2µM*,20.9%
Nc1c(C(=O)Nc2cccc(C(=O)O)c2)sc2nc3c(cc12)CCCC3,-16.1%,-4.5%,?,?,-14.8%,?
Cc1noc(-c2cn(C3CCN(C(=O)c4cc(F)ccc4Cl)C3)nn2)n1 (configuration not stated),nt,nt,nt,13.1%,nt,nt
COc1ccc(S(=O)(=O)C(C#N)c2nc3ccccc3nc2N2CCCCC2)cc1 (configuration not stated),10.5%,-11.4%,?,?,-15.0%,?
CC(=O)c1cccc(NC(=O)COC(=O)CNC(=O)CC23CC4CC(CC(C4)C2)C3)c1,nt,nt,nt,2.2%,nt,nt
CCCCn1c(N)c(N(CC(C)C)C(=O)c2cc(-c3ccco3)nc3ccccc23)c(=O)[nH]c1=O,nt,1.5%,-1.9%,39.8µM*,-12.9%,-11.3%
CCOC(=O)c1c(N)c(C#N)c2n1CCCC2,0.0%,-7.2%,0.5%,0.0%,31.6µM*,-11.1%
COc1ccc(C(=O)c2cccc(C(=O)c3ccc(OC)cc3)c2)cc1,nt,nt,nt,-1.6%,nt,nt
C[C@]1(CO)[C@H]2Cc3sc(NC(=O)C4CCCCC4)nc3[C@@H](CC(=O)NCc3cccnc3)[C@]2(C)CC[C@H]1O,nt,nt,nt,7.3%,nt,nt
CCOc1ccc(CN2CCOc3ccc(C(=O)NCc4ccccc4F)cc3C2)cc1,nt,nt,nt,-6.4%,nt,nt
COc1ccc(C(C#N)(CCC#N)C(C)C)cc1OC (configuration not stated),nt,nt,nt,27.4%,nt,nt
Cc1ccsc1C(=O)N1CCC2(CC1)NC(=O)N(c1cccc(F)c1)N2,nt,nt,nt,2.82µM*,nt,nt
CN(C)CCSc1nc(-c2ccccc2)nc2c1CCCC2,1.2%,-2.5%,3.2%,-18.1%,15.8µM*,8.3%
CCOC(=O)c1cnn(-c2nc(-c3ccc(C)cc3)cs2)c1C(F)(F)F,-8.0%,-4.0%,2.2%,?,31.6µM*,13.3%
C[N+]1(CC(=O)OCCCC2CCCCC2)CCCC1,5.1%,-12.6%,5.0%,2.4%,nt,0.2%
Oc1ccc(CCc2n[nH]c(=S)n2-c2ccc(F)cc2)cc1,0.0%,-3.3%,0.5%,25.1µM*,-1.5%,3.5%
COCCOCc1nc(C2CCN(C(=O)c3[nH]nc4c3CCc3cc(OC)ccc3-4)CC2)no1,nt,nt,nt,32.7%,nt,nt
O=S(=O)(NC[C@H]1O[C@@H](CO)[C@@H](O)[C@H]1N1CCN(c2ccccn2)CC1)c1ccc(Cl)cc1,nt,nt,nt,17.8µM*,nt,nt
COC(=O)c1nn(-c2ccc3c(c2)CCN3C(C)=O)cc1O,0.0%,-2.1%,1.5%,-4.7%,7.08µM*,-3.7%
Cc1cccc(Nc2nnc(SCC(=O)N(C)C3CCS(=O)(=O)C3)s2)c1C (configuration not stated),5.4%,1.5%,-1.9%,2.5%,1.2%,-6.6%
c1ccc(-c2nn3c(Cn4cnc5ccccc54)nnc3s2)cc1,5.3%,-10.1%,0.0%,7.08µM*!,-1.3%,-5.6%
SMILES,TDP1 block,TSG101-PTAP inh,Rango complex inh,ALOX12 inh,ClpP mod,Rango dissoc inh
CCOC(=O)CN1C(=O)S/C(=C/c2ccc(N3CCCCC3)o2)C1=O,2.0%,?,?,7.94µM*,1.3%,?
Fc1ccc(-c2nccc3[nH]nc(-c4ccccc4)c23)cc1,nt,nt,nt,-11.6%,nt,nt
COC(=O)c1c(NC(=S)Nc2cc(OC)c(Cl)cc2OC)sc2c1CCCCC2,5.5%,0.2%,0.1%,39.8µM*,-2.0%,?
O=C(CCN1C(=O)/C(=C\C=C\c2ccccc2)SC1=S)Nc1ccc(C(=O)O)cc1,14.1µM*,-8.7%,?,31.6µM*,-0.4%,-8.7%
CCCCn1c(N)c(N(CC)C(=O)Cn2c(CC)nc3ccccc32)c(=O)[nH]c1=O,nt,nt,nt,25.1µM*,nt,nt
C[C@@]1(O)CCN(Cc2ccccc2F)C[C@H]1N1CCCC1,nt,nt,nt,45.7%,nt,nt
O=C(Cc1ccccc1Cl)N1CCC2(CC1)NC(=O)N(c1ccc(F)cc1)N2,nt,nt,nt,2.24µM*,nt,nt
COc1ccc(C(=O)N2CCN(C3CCCCC3)CC2)cc1OC,nt,-4.0%,?,0.631µM*,-2.2%,-22.7%
COc1ccc(CCN2C(=O)C3C4CC(C5C(C(=O)NN)=NOC45)C3C2=O)cc1OC (configuration not stated),2.5%,-1.0%,1.1%,?,-4.8%,0.9%
N#Cc1ccccc1S(=O)(=O)N1CCN(C(=O)C2COc3ccccc3O2)CC1 (configuration not stated),39.8µM*,-8.0%,-3.3%,187.8%,-1.8%,1.4%
CCCN1C(=O)S/C(=C\c2ccc(N3CCOCC3)o2)C1=O,?,?,?,39.8µM*,nt,?
O=C(Nc1nncs1)c1ccc(Br)c(S(=O)(=O)N2CCCC2)c1,2.8%,-6.2%,-0.4%,-8.9%,31.6µM*,-11.2%
COc1ccc(-c2nc(C#N)c(N3CCN(c4cccc(Cl)c4)CC3)o2)cc1OC,2.6%,-6.6%,4.3%,20.2%,28.2µM*,-1.8%
Cc1ccc(SSc2cc(C)ccc2N)c(N)c1,11.9%,-1.6%,-0.9%,10µM*,-11.1%,?
c1cnc2c(CSc3nnc(-c4c[nH]c5ccccc45)o3)cccc2c1,nt,nt,nt,-14.4%,nt,nt
O=C1NCc2ccccc2CC12CCN(Cc1ccc(F)c(Cl)c1)C2 (configuration not stated),nt,nt,nt,4.4%[6.33 µM],nt,nt
CC(C)CNC(=O)[C@H]1CCC[C@H]1NC(=O)c1ccncc1,nt,nt,nt,56.7%,nt,nt
O=C(Nc1ccc(OCc2cc(=O)n3ccsc3n2)cc1)C1CCCCC1,nt,nt,nt,-0.3%,nt,nt
